# Data reported in PubChem BioAssay (NCATS).
# Results filed as inconclusive are left out. Where a call stands in place of a potency, no number is given. Activity calls are given as the source filed them. Calls follow the shape of the dose curve; as a rule, active = well fitted inhibition curve with a large enough effect; inconclusive = small, poorly fitted or top-dose-only effect; inactive = no such curve, though single readings can be large or run the other way. Numbered stars: 1 amine (or outer) side, 2 acyl side, 3 side chain; on linkers, the order of the positions; unused ones are H or OH. Bridge positions count the residues as written; N and C are the ends. Square brackets hold non-standard residues; d marks the D form. Peptide text beside a SMILES is read from it. I, II: the chains in the order shown. Actinocin(9to1) = Cc1c2oc3c(C)ccc(C(=O)[*:1])c3nc-2c(C(=O)[*:2])c(N)c1=O; NMeV = CN[C@H](C(=O)O)C(C)C; Sar = CNCC(=O)O
# Assay: Primary qHTS for small molecule stabilizers of the endoplasmic reticulum resident proteome: Secreted ER Calcium Modulated Protein (SERCaMP) assay (AID 1508630)
# Conditions: SH-SY5Y GLuc-SERCaMP (Gaussia luciferase released on ER calcium loss) secretion, thapsigargin, luminescence; series mostly up to 38.4 µM
# In short: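 GLuc-SERCaMP-expressing SH-SY5Y cells, pretreated 16 h with compound, are challenged with thapsigargin to empty ER calcium stores; after 4 h, coelenterazine is added directly to the medium and luminescence is imaged.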
# Potency is read from the fitted curve at half-maximal effect.
row,Structure (SMILES),Potency
1,NCCc1ccn[nH]1,inactive
2,CN1[C@@H]2CC[C@H]1CC(OC(=O)c1c[nH]c3ccccc13)C2 (some centres undefined),35.5 µM (active)
3,CCOc1ccc2nc3cc(N)ccc3c(N)c2c1,inactive
4,CCCN1CCCC[C@H]1C(=O)Nc1c(C)cccc1C,inactive
5,Cc1ccc(C(=O)C(C)CN2CCCCC2)cc1 (centres undefined),inactive
6,CCN(CC)CCNC(=O)COc1ccc(Cl)cc1,inactive
7,Cc1ccnc(NS(=O)(=O)c2ccc(N)cc2)n1,inactive
8,CCCSS/C(CCO)=C(\C)N(C=O)Cc1cnc(C)nc1N,inactive
9,"Cc1c2oc3c(C)ccc(C(=O)N[C@@H]4C(=O)N[C@H](C(C)C)C(=O)N5CCC[C@H]5C(=O)N(C)CC(=O)N(C)[C@@H](C(C)C)C(=O)O[C@@H]4C)c3nc-2c(C(=O)N[C@@H]2C(=O)N[C@H](C(C)C)C(=O)N3CCC[C@H]3C(=O)N(C)CC(=O)N(C)[C@@H](C(C)C)C(=O)O[C@@H]2C)c(N)c1=O (I: T[dV]P[Sar][NMeV] / II: T[dV]P[Sar][NMeV]; ester I:1-I:C, II:1-II:C; linker I:N-II:N via Actinocin(9to1))",inactive
10,OC[C@@H](O)[C@@H](O[C@@H]1O[C@H](CO)[C@H](O)[C@H](O)[C@H]1O)[C@H](O)[C@@H](O)CO,inactive
11,COc1ccc(C2C(=O)c3ccccc3C2=O)cc1,inactive
12,Cc1c(N(C)CS(=O)(=O)O)c(=O)n(-c2ccccc2)n1C,inactive
13,CCC(=O)c1c(O)cc(O)cc1O,inactive
14,C[C@H](CCC(=O)O)[C@H]1CC[C@H]2[C@@H]3C(=O)C[C@@H]4CC(=O)CC[C@]4(C)[C@H]3CC(=O)[C@]12C,inactive
